The values that follow are results of earlier work, collected in PubChem BioAssay AID977611.

The nature of the data set: PubChem AID 977611. The following applies: PDB protein-ligand complexes, literature Kd.

Structures can show the parent of a compound that is named as a salt. Among all 3,900 compounds or so, about 3,900 (100%) were called active. Cut-off not given; nearly all actives show Kd up to about 4200 µM. The set was probably picked from earlier hits. The list shows a part of the results. Numbered stars: 1 amine (or outer) side, 2 acyl side, 3 side chain; on linkers, the order of the positions; unused ones are H or OH. Starred links: 1 amine or outer side, 2 acyl side, 3 side chain; linkers in the order of their positions; H or OH if unused. Where a SMILES comes first, the peptide text is derived from it. Non-standard residues stand in square brackets, D forms with d. Square brackets hold non-standard residues; d marks the D form. Residues, ends and D or L forms follow the SMILES beside them. Peptide text beside a SMILES is read from it. [ ]: non-standard residue; d: D form. * marks the point of attachment. X1 = O=C([C@H](Cc1ccc(O[P+](O)(O)O)cc1)N[*:1])[*:2]; Lys(Me3) = C[N+](C)(C)CCCC[C@H](N)C(=O)O; Orn(CH(NH2)2) = NC(N)NCCC[C@H](N)C(=O)O; Tfa = O=C(C(F)(F)F)*

`N#C/C(=C\c1ccncc1)C(=O)NCc1ccccc1`: the Kd (commonly the concentration at which binding is half-saturated) (protein: RIO-type serine/threonine-protein kinase Rio1, PDB entry 4jin) is 2280 nM (active).

Turning to `C[C@@H](O)[C@H](N)C(=O)N[C@@H](CCCC[N+](C)(C)C)C(=O)N[C@@H](CCC(N)=O)C(=O)O` (H-Thr-[Lys(Me3)]-Gln-OH), under “protein: Os05g0196500 protein, PDB entry 4igq”, the Kd is 30100 nM (active). Take `C[N+](C)(C)CCCC[C@H](N)C(=O)N[C@@H](CCC(N)=O)C(=O)O` (H-[Lys(Me3)]-Gln-OH): the Kd (protein: Polycomb protein EED, PDB entry 3k26) was 400000 nM (active). With H-IGTDKELSDLLDFSAMFS-OH, the Kd (protein: eTAFH domain of AML1-ETO, PDB entry 2knh) was 7000 nM (active). Consider `CC[C@H](C)[C@H](NC(=O)[C@H](CC(=O)O)NC(=O)[C@H](Cc1ccccc1)NC(=O)[C@H](CC(C)C)NC(=O)[C@H](CC(=O)O)NC(=O)CNC(=O)[C@@H](NC(=O)[C@@H](NC(=O)[C@H](CCCCN)NC(=O)[C@H](CC(C)C)NC(=O)[C@H](CCCNC(N)N)NC(=O)[C@H](CCCNC(N)N)NC(=O)[C@H](CO)NC(=O)[C@H](CC(C)C)NC(=O)[C@H](CC(N)=O)NC(=O)[C@H](CCC(=O)O)NC(=O)[C@H](CCSC)NC(=O)[C@@H](N)[C@@H](C)O)C(C)C)[C@@H](C)O)C(=O)N[C@@H](CCSC)C(=O)O` (H-TMENLS[Orn(CH(NH2)2)][Orn(CH(NH2)2)]LKVTGDLFDIM-OH), for which, for the setting “protein: M11, the BCL-2 Homolog of Murine Gamma-herpesvirus 68, PDB entry 3bl2”, the equilibrium dissociation constant (Kd) was 1580 nM (active).

For the molecule H-TFKEVANAVKISASLM-OH, for the setting “protein: Calmodulin, PDB entry 2mg5”, the dissociation constant (Kd) was 700 nM (active). For the molecule `CSCC[C@H](NC(=O)[C@H](CC(C)C)NC(=O)CNC(=O)[C@@H](NC(=O)[C@H](CC(N)=O)NC(=O)[C@H](CCC(=O)O)NC(=O)[C@H](Cc1ccc(O[P+](O)(O)O)cc1)NC(=O)[C@@H](N)C(C)C)C(C)C)C(=O)O` (H-V[X1]ENVGLM-OH), the Kd (protein: Grb2 SH2 domain, pY-Clamp Ptpn11_pY580, PDB entry 4jmg) is 1.5 nM (active). For the molecule `O=C(O)C1(O)C[C@@H](O)C(O)[C@H](O)C1` (stereo partly specified), the Kd was 230000 nM (active) (protein: 3-dehydroquinate dehydratase (K170M mutation), PDB entry 4iuo) and 230000 nM (active) (protein: 3-dehydroquinate dehydratase, PDB entry 4gui). In the case of `OC[C@H]1O[C@@H](Oc2ccc3c(c2)Oc2cc(O)ccc2N3)[C@H](O)[C@@H](O)[C@H]1O`, for the setting “protein: PA-I galactophilic lectin, PDB entry 4lk7”, the Kd was 9100 nM (active). On to `CC(C)(C)OC(=O)N1CC(NC2NC(=O)c3cccnc3N2)C1` (stereo unspecified), for which the Kd (protein: PLASMINOGEN ACTIVATOR INHIBITOR 1, PDB entry 4aqh) was 290 nM (active). As to `Cc1nn(C)c2sc(C(=O)O)cc12`, the Kd (protein: Pantothenate synthetase (T2A, E77G mutation), PDB entry 4fzj) is 700000 nM (active).

On to `CC(C)[C@H](NC(=O)[C@@H](NC(=O)[C@@H](NC(=O)[C@H](CO)NC(=O)[C@H](Cc1ccc(O[P+](O)(O)O)cc1)NC(=O)[C@H](CCC(=O)O)NC(=O)[C@@H](NC(=O)[C@@H](NC(=O)[C@@H](N)CO)[C@@H](C)O)C(C)C)[C@@H](C)O)C(C)C)C(=O)N[C@@H](Cc1cnc[nH]1)C(=O)N[C@@H](CO)C(=O)O` (H-STVE[X1]STVVHS-OH), for which the Kd (protein: Suppressor of cytokine signaling 3(SOCS3), PDB entry 2hmh) is 70 nM (active).

Turning to `CC(C)[C@H](NC(=O)[C@H](C)NC(=O)[C@@H](N)CCCNC(N)N)C(=O)N[C@@H](CCC(=O)O)C(=O)N[C@@H](CC(N)=O)C(=O)N[C@@H](CCC(N)=O)C(=O)N[C@@H](Cc1ccc(O[P+](O)(O)O)cc1)C(=O)N[C@@H](CO)C(=O)N[C@@H](Cc1ccccc1)C(=O)O` (H-[Orn(CH(NH2)2)]AVENQ[X1]SF-OH), the Kd (protein: CBL E3 ubiquitin protein ligase, PDB entry 1yvh) is 43 nM (active). In the case of `CC(C)[C@H](NC(=O)[C@H](CO)NC(=O)[C@H](CCC(=O)O)NC(=O)[C@@H](N)CC(N)=O)C(=O)N[C@@H](CC(=O)O)C(=O)N[C@@H](Cc1ccc(O[P+](O)(O)O)cc1)C(=O)N[C@@H](CCCNC(N)N)C(=O)N[C@@H](C)C(=O)O` (H-NESVD[X1][Orn(CH(NH2)2)]A-OH), the Kd (protein: E3 ubiquitin-protein ligase CBL, PDB entry 3bux) was 2360 nM (active).

For H-AAIFYLAG-OH, the Kd (protein: HIV-1 protease, PDB entry 2nxd) was 2200 nM (active).

As for `CC(C)C[C@H](NC(=O)[C@H](CC(C)C)NC(=O)[C@H](CCCCN)NC(=O)[C@H](CCCNC(N)N)NC(=O)[C@H](C)NC(=O)[C@@H]1CCCN1C(=O)[C@H](CC(=O)O)NC(=O)[C@H](Cc1ccc(O)cc1)NC(=O)[C@H](C)N)C(=O)O` (H-AYDPA[Orn(CH(NH2)2)]KLL-OH), where the note is “protein: ALIX Bro1-V domains (KK268, 269YY mutant), PDB entry 2xs8”, the Kd was 24500 nM (active).

With H-AASFIDAKKMP-OH, the Kd (protein: coatomer alpha subunit, PDB entry 4j8g) is 64500 nM (active). H-ADLIAYFKAATKF-OH: under “protein: T cell receptor (TCR), PDB entry 1r5w”, the Kd was 2900 nM (active).

For H-ADLIAYPKAATKF-OH, the equilibrium dissociation constant (Kd) (protein: T cell receptor (TCR), PDB entry 1r5v) is 33000 nM (active). For H-TIYNTTLKY-NH2, the Kd (protein: anti-human cytomegalovirus antibody 8f9, PDB entry 3eyf) is 94 nM (active).

`CC[C@H](C)[C@H](NC(=O)[C@H](CCCCNC(=O)C(F)(F)F)NC(=O)[C@H](CO)NC(=O)[C@@H](NC(=O)[C@@H]1CCCN1C(=O)[C@H](Cc1c[nH]c2ccccc12)NC(=O)[C@@H](N)CCCN=C(N)N)[C@@H](C)O)C(=O)O` (H-RWPTSK(Tfa)I-OH): the Kd (protein: Golgi-associated PDZ and coiled-coil motif-containing protein CAL PDZ (CALP) domain, PDB entry 4nmt) is 14100 nM (active). In the case of `CC[C@H](C)[C@H](NC(=O)[C@@H](NC(=O)[C@H](CO)NC(=O)[C@@H](NC(=O)[C@H](CCCCNC(C)=O)NC(=O)[C@H](Cc1c[nH]c2ccccc12)NC(=O)[C@H](CCCN=C(N)N)NC(=O)[C@H](CO)NC(=O)[C@H](CC(N)=O)NC(=O)[C@H](C)N)[C@@H](C)O)[C@@H](C)CC)C(=O)O`, where the note is “protein: Golgi-associated PDZ and coiled-coil motif-containing protein CAL PDZ (CALP) domain, PDB entry 4nmq”, the Kd was 32300 nM (active). In the case of `CC[C@H](C)[C@H](NC(=O)[C@H](Cc1c[nH]c2ccccc12)NC(=O)[C@H](CCC(=O)O)NC(=O)[C@H](CC(N)=O)NC(=O)[C@@H](N)CO)C(=O)N[C@@H](CCC(N)=O)C(=O)N1CCC[C@H]1C(=O)N[C@@H](CCCNC(N)N)C(=O)N[C@@H](CC(C)C)C(=O)N1CCC[C@H]1C(=O)N[C@H](C=O)CCC(N)=O` (H-SNEWIQP[Orn(CH(NH2)2)]LPQ-aldehyde), the equilibrium dissociation constant (Kd) (protein: Ephrin type-B receptor 2, PDB entry 2qbx) was 6000 nM (active).

As to `CC[C@H](C)[C@H](NC(=O)[C@@H](NC(=O)[C@H](CO)NC(=O)[C@@H](NC(=O)[C@@H]1CCCN1C(=O)[C@H](CCCCNC(C)=O)NC(=O)[C@H](CCCN=C(N)N)NC(=O)[C@H](CO)NC(=O)[C@H](CC(N)=O)NC(=O)[C@H](C)N)[C@@H](C)O)[C@@H](C)CC)C(=O)O`, the Kd (protein: Golgi-associated PDZ and coiled-coil motif-containing protein CAL PDZ (CALP) domain, PDB entry 4nmr) was 298000 nM (active).

Consider H-RWPTSK(Ac)I-OH, for which, under “protein: Golgi-associated PDZ and coiled-coil motif-containing protein CAL PDZ (CALP) domain, PDB entry 4nmo”, the Kd is 14900 nM (active). As for `CC[C@H](C)[C@H](NC(=O)[C@@H](NC(=O)[C@H](CO)NC(=O)[C@@H](NC(=O)[C@@H]1CCCN1C(=O)[C@H](Cc1c[nH]c2ccccc12)NC(=O)[C@H](CCCNC(N)N)NC(=O)[C@H](CO)NC(=O)[C@H](CC(N)=O)NC(=O)[C@H](C)N)[C@@H](C)O)[C@@H](C)CC)C(=O)O`, the Kd (protein: Golgi-associated PDZ and coiled-coil motif-containing protein, PDB entry 4e34) was 970 nM (active).

Consider `C[C@@H](O)[C@@H](C=O)[C@H]1CC(S)=C(C(=O)O)N1`, for which the dissociation constant Kd (protein: Probable L,D-transpeptidase LdtA, PDB entry 4jmx) is 62.1 nM (active). As to `CC1=C(/C=C/C(C)=C/C=C/C(C)=C/CO)C(C)(C)CCC1`, the Kd (protein: bovine beta-lactoglobulin, PDB entry 1gx8) is 430 nM (active).

On to `C/C=C(C)/C=C/C=C(C)/C=C/C1=C(C)CCCC1(C)C`, for which the dissociation constant Kd reads like this: (protein: Cellular retinoic acid-binding protein 2 (R111K, R132L, Y134F, T54V, R59W mutation), PDB entry 4i9s) 162 nM (active); (protein: Cellular retinoic acid-binding protein 2 (R111K, R132L, Y134F, T54V, R59W, A32W mutation), PDB entry 4i9r) 112 nM (active).
